The text below walks through data of the supplement of paper PMC6089552.

In this assay the test system is A673/TR/shEF. In words: cell viability (LOESS-normalised, relative to median of negative controls) (log2 ratio); higher = more viable cells (less compound effect), active = hit call of the paper (over 3 MAD below the median). As to conditions: treatment time: 72 h. In short, it runs like this: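 Doxycycline, present or absent from 24 h before compounds, was used to induce EWS-FLI1 shRNA knockdown in A673/TR/shEF Ewing sarcoma cells at 1,500 per well in 384-well plates. Cells then received library compounds at two or more concentrations, or DMSO controls, for three days. Viability was measured by CellTiter-Glo luminescence on an Envision reader, and per-plate LOESS correction, division by the negative-control median and log2 transformation followed.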

[1] abbreviates: 0.25 µM, library screen: screen2, EWS-FLI1 expression: high (no doxycycline).
Where [2] appears, read: 0.25 µM, library screen: screen2, EWS-FLI1 expression: low (doxycycline-induced shRNA knockdown).
Where [3] appears, read: 2.5 µM, library screen: screen2, EWS-FLI1 expression: high (no doxycycline).
Setting [4] is: 2.5 µM, library screen: screen2, EWS-FLI1 expression: low (doxycycline-induced shRNA knockdown).
Where [5] appears, read: 0.25 µM, library screen: screen1, EWS-FLI1 expression: high (no doxycycline).
[6] abbreviates: 0.25 µM, library screen: screen1, EWS-FLI1 expression: low (doxycycline-induced shRNA knockdown).
The mark [7] stands for this setting: 2.5 µM, library screen: screen1, EWS-FLI1 expression: high (no doxycycline).
Setting [8] is: 2.5 µM, library screen: screen1, EWS-FLI1 expression: low (doxycycline-induced shRNA knockdown).

Structures are written as SMILES. Out of some 3,200 compounds screened, about 300 (9.4%) showed activity. The sample holds actives, similar compounds and a random draw of the others, so the mix is not that of the screen. Values without a mark were called inactive.

As for `NC(Cc1cc(O)c(O)cc1O)C(=O)O` (stereo not drawn), the “cell viability (log2)” value under setting [1] is 0.0775, the “cell viability (log2)” value under setting [2] is 0.133, the “cell viability (log2)” value under setting [3] is 0.0832 and the “cell viability (log2)” value under setting [4] was 0.2.
For the molecule `CC(=O)c1c(O)c(C)c(O)c(Cc2c(O)c3c(c(C(=O)/C=C/c4ccccc4)c2O)OC(C)(C)C=C3)c1O`, the “cell viability (log2)” value is, setting by setting: (0.025 µM, library screen: screen1, EWS-FLI1 expression: high (no doxycycline)) 0.0285; (0.025 µM, library screen: screen1, EWS-FLI1 expression: low (doxycycline-induced shRNA knockdown)) 0.0263; under setting [5], 0.0889; under setting [6], 0.0306; under setting [1], 0.209; under setting [2], 0.109. Moreover, the “cell viability (log2)” value reads like this: under setting [7], 0.055; under setting [8], -0.0112; under setting [3], 0.118; under setting [4], 0.156; (25 µM, library screen: screen1, EWS-FLI1 expression: high (no doxycycline)) -0.306 (active); (25 µM, library screen: screen1, EWS-FLI1 expression: low (doxycycline-induced shRNA knockdown)) -0.0436.
Regarding `CC(N)Cc1c[nH]c2ccc(O)cc12` (stereo not drawn), the “cell viability (log2)” value is, setting by setting: under setting [1], 0.112; under setting [2], 0.067; under setting [3], 0.123; under setting [4], 0.0164.
`COc1ccc(C(c2ccc(OC)cc2)C(Cl)(Cl)Cl)cc1`: the “cell viability (log2)” value by setting is: under setting [5], 0.0772; under setting [6], 0.0568; under setting [7], 0.0994; under setting [8], 0.0877.
In the same order, the values of `ClC1=C(Cl)[C@]2(Cl)[C@H]3[C@H]([C@@H]4C=C[C@H]3C4)[C@@]1(Cl)C2(Cl)Cl` are 0.211, 0.0643, 0.0733 and 0.136.
`CCN(CC)C(=O)N[C@@H]1C[C@@H]2c3cccc4[nH]cc(c34)C[C@H]2N(C)C1`: the “cell viability (log2)” value runs as follows: under setting [1], 0.108; under setting [2], 0.0251; under setting [3], 0.215; under setting [4], -0.0279.
Turning to `CCCCSP(=O)(SCCCC)SCCCC`, the “cell viability (log2)” value under setting [5] was -0.12 (active), the “cell viability (log2)” value under setting [6] was 0.121, the “cell viability (log2)” value under setting [7] was 0.0791 and the “cell viability (log2)” value under setting [8] is 0.0846.
In the case of `CCCSP(=O)(OCC)SCCC`, the “cell viability (log2)” value by setting is: under setting [5], 0.112; under setting [6], 0.104; under setting [7], 0.0625; under setting [8], 0.0939.
Regarding `CC1=C[C@@H]2c3cccc4[nH]cc(c34)C[C@H]2N(C)C1`, the “cell viability (log2)” value is, setting by setting: under setting [1], 0.126; under setting [2], 0.0939; under setting [3], 0.18; under setting [4], 0.0817.
In the case of `CCOP(=S)(OCC)SCSCC`, the “cell viability (log2)” value under setting [5] is 0.102, the “cell viability (log2)” value under setting [6] was -0.0178, the “cell viability (log2)” value under setting [7] is 0.0726 and the “cell viability (log2)” value under setting [8] is 0.115.
On to `NC1CC1c1ccccc1` (stereo not drawn), for which the “cell viability (log2)” value reads like this: under setting [5], 0.107; under setting [6], 0.128; under setting [7], 0.188; under setting [8], 0.0868.
Turning to `COc1ccc2c3c1O[C@H]1[C@@H](O)CCC4[C@@H](C2)N(C)CC[C@@]341` (stereo partly drawn), the “cell viability (log2)” value runs as follows: under setting [5], 0.0725; under setting [6], 0.0483; under setting [7], 0.0123; under setting [8], 0.128.
As for `C=CCN1CCC2(C)c3cc(O)ccc3CC1C2C` (stereo not drawn), the “cell viability (log2)” value is 0.143 under setting [1], 0.072 under setting [2], 0.0589 under setting [3] and 0.0707 under setting [4].
For `N#Cc1c(Cl)cccc1Cl`, the “cell viability (log2)” value by setting is: under setting [5], 0.126; under setting [6], 0.0183; under setting [7], 0.084; under setting [8], 0.0798.
In the same order, the values of `N#Cc1c(Cl)c(Cl)c(Cl)c(C#N)c1Cl` are -0.0732, 0.00425, -0.219 (active) and 0.063.
